Measurements: PubChem BioAssay (EPA / NIEHS)
Activity calls are given as the source filed them. How the source made its calls: active means hit-call score of the fitted dose curve at least 0.9, where 1 is the maximum; inactive means score below 0.9.

assay: APR_HepG2_MitoticArrest_72hr: Apredica 72-hour HepG2 Assay for Mitotic Arrest (AID 2282918); conditions: high-content imaging, actives raise or lower the signal
How it was run: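 Using high-content imaging of fixed HepG2 cells, phospho-histone H3 signal was measured following a 72 hr incubation with ten-point compound dilutions up to 200 uM. DMSO served as the negative control and baseline for bidirectional curve fitting.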

| SMILES | AC50 | outcome |
| --- | --- | --- |
| CC(C)(C)CC(C)(C)c1ccc(O)c(-n2nc3ccccc3n2)c1 | 35.6 µM (active) | – |
| CC(=O)NC1(c2cccc(F)c2)CCN(CC[C@@]2(c3ccc(Cl)c(Cl)c3)CN(c3ccccc3)C(=O)CO2)CC1 | 14.8 µM (active) | – |
| CCc1ccc(CCOc2ccc(CC3SC(=O)NC3=O)cc2)nc1 (stereo not given) | 103 µM (active) | – |
| CCOC(=O)CC(O)(CC(=O)OCC)C(=O)OCC | – | inactive |
| Oc1cc2ccccc2c2ccccc12 | 8.45 µM (active) | – |
| CC[C@H](C)[C@@H](C(=O)O)n1sc2ccccc2c1=O | – | inactive |
| CCCCC[C@H](O)CC(=O)CCc1ccc(O)c(OC)c1 | – | inactive |
| CN1CCN(c2ccccc2/C=C2\SCCN(c3ccc(Cl)c(Cl)c3)C2=O)CC1 | 4.25 µM (active) | – |
| Cc1oc(-c2ccccc2)nc1CCOc1ccc(C[C@H](Nc2ccccc2C(=O)c2ccccc2)C(=O)O)cc1 | 67.8 µM (active) | – |
| CCc1nn(C2CCCCC2)c2cc(C3(C#N)CCC(C(=O)O)CC3)ccc12 (stereo not given) | 80.7 µM (active) | – |
| CC[C@H](c1ccc(O)cc1)[C@@H](CC)c1ccc(O)cc1 | – | inactive |
| N#C[C@@H]1CC(F)(F)CN1C(=O)CNC1CC2CCC(C1)N2c1ncccn1 (stereo not given in full) | – | inactive |
| CCCCCCCCCCCCc1ccccc1S(=O)(=O)O | 107 µM (active) | – |
| OCCC(F)(F)C(F)(F)C(F)(F)C(F)(F)C(F)(F)C(F)(F)C(F)(F)C(F)(F)F | 21.8 µM (active) | – |
| C[C@@H]1C[C@H]2[C@@H]3CCC4=CC(=O)C=C[C@]4(C)[C@@]3(F)[C@@H](O)C[C@]2(C)[C@@]1(O)C(=O)COP(=O)(O)O | 1.12 µM (active) | – |
